Drawing on PubChem BioAssay (EPA / NIEHS), this text covers outcome and AC50 for 4 compounds.

For orientation: AC50 means the midpoint of the concentration-response curve, whichever way the signal moves.

Each structure is given as a SMILES string. The source made the active and inactive calls. How the source made its calls: active means hit-call score of the fitted dose curve at least 0.9, where 1 is the maximum; inactive means score below 0.9.

Holding throughout (conditions): mRNA level, 48 h; actives raise or lower the signal
Read-out in assay [1]: CFLAR gene, CFLAR (gene 8837)
In words: LTEA_HepaRG_CFLAR: Life Technologies and Expression Analysis (LTEA) Assay for CFLAR gene using HepaRG (AID 2283455). The method in brief:
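HepaRG cells were plated for 48 h, switched to serum-free induction medium, then exposed in duplicate for 48 h to 8 concentrations (top 100 uM, half-log steps, 0.5% DMSO). CFLAR mRNA was measured by qRT-PCR, normalized to ACTB, GAPDH and POLR2A.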

Read-out in assay [2]: Forkhead box O1 (FOXO1), FOXO1 (gene 2308)
In words: LTEA_HepaRG_FOXO1: Life Technologies and Expression Analysis (LTEA) Assay for Forkhead box O1 (FOXO1) using HepaRG (AID 2283456). Summed up:
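Differentiated human HepaRG cells in serum-free induction medium were exposed in duplicate for 48 h to eight half-log concentrations (top 100 uM, 0.5% DMSO). FOXO1 mRNA was measured by TaqMan qRT-PCR, normalised to ACTB, GAPDH and POLR2A, and fitted bidirectionally against DMSO.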

Read-out in assay [3]: growth arrest and DNA damage 45 (GADD45A), GADD45A (gene 1647)
In words: LTEA_HepaRG_GADD45A: Life Technologies and Expression Analysis (LTEA) Assay for growth arrest and DNA damage 45 (GADD45A) using HepaRG (AID 2283458). The method in brief:
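Differentiated HepaRG cells exposed 48 h in serum-free induction medium to 8 concentrations, top 100 uM in half-log steps, 0.5% DMSO. GADD45A mRNA quantified by qRT-PCR, normalized to ACTB, GAPDH and POLR2A; bidirectional fit versus DMSO.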

Read-out in assay [4]: Forkhead box O3 (FOXO3), FOXO3 (gene 2309)
The experiment in a line: LTEA_HepaRG_FOXO3: Life Technologies and Expression Analysis (LTEA) Assay for Forkhead box O3 (FOXO3) using HepaRG (AID 2283459). The method in brief:
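Differentiated human HepaRG cells in serum-free induction medium were exposed in duplicate for 48 h to eight half-log concentrations up to 100 uM in 0.5% DMSO. FOXO3 mRNA was quantified by qRT-PCR, normalized to ACTB, GAPDH and POLR2A, with bidirectional fitting versus DMSO.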

Read-out in assay [5]: ABC Transporter (ABCB1), ABCB1 (gene 5243)
The experiment in a line: LTEA_HepaRG_ABCB1: Life Technologies and Expression Analysis (LTEA) Assay for ABC Transporter (ABCB1) using HepaRG (AID 2283460). Summed up: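 Differentiated human HepaRG cells, plated 48 h then switched to serum-free induction medium, were exposed in duplicate to eight half-log concentrations up to 100 uM in 0.5% DMSO for 48 h. ABCB1 mRNA was measured by TaqMan qRT-PCR, normalized to ACTB/GAPDH/POLR2A.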

Read-out in assay [6]: growth arrest and DNA damage 45 (GADD45B), GADD45B (gene 4616)
The experiment in a line: LTEA_HepaRG_GADD45B: Life Technologies and Expression Analysis (LTEA) Assay for growth arrest and DNA damage 45 (GADD45B) using HepaRG (AID 2283461). Summed up:
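Human HepaRG monolayers receive chemicals for 48 h at eight half-log concentrations, highest 100 uM, in 0.5% DMSO. Expression is measured by TaqMan qRT-PCR and normalized to ACTB, GAPDH and POLR2A.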

Read-out in assay [7]: ABC Transporter (ABCC3), ABCC3 (gene 8714)
In words: LTEA_HepaRG_ABCC3: Life Technologies and Expression Analysis (LTEA) Assay for ABC Transporter (ABCC3) using HepaRG (AID 2283462). Summed up:
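Transcriptional change of ABCC3 in HepaRG after 48 h treatment, determined by qRT-PCR normalized to endogenous controls. Concentrations spanned eight half-log steps to 100 uM in 0.5% DMSO.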

Read-out in assay [8]: ABC Transporter (ABCB11), ABCB11 (gene 8647)
In words: LTEA_HepaRG_ABCB11: Life Technologies and Expression Analysis (LTEA) Assay for ABC Transporter (ABCB11) using HepaRG (AID 2283463). Summed up:
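Differentiated human HepaRG cells were exposed for 48 h in serum-free induction medium to eight half-log concentrations up to 100 uM in 0.5% DMSO. ABCB11 mRNA was quantified by qRT-PCR, normalized to ACTB, GAPDH and POLR2A, and fitted bidirectionally versus DMSO.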

Read-out in assay [9]: ABC Transporter (ABCC2), ABCC2 (gene 1244)
In words: LTEA_HepaRG_ABCC2: Life Technologies and Expression Analysis (LTEA) Assay for ABC Transporter (ABCC2) using HepaRG (AID 2283464). The method in brief: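 After plating and 48 h culture, HepaRG medium is replaced with serum-free induction medium and chemicals are added (8 concentrations, max 100 uM, 0.5% DMSO) for 48 h. Total RNA then undergoes qRT-PCR for ABCC2 with housekeeping normalization.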

Read-out in assay [10]: Broad substrate specificity ATP-binding cassette transporter ABCG2 (Homo sapiens) (UniProt Q9UNQ0)
The experiment in a line: LTEA_HepaRG_ABCG2: Life Technologies and Expression Analysis (LTEA) Assay for ABC Transporter (ABCG2) using HepaRG (AID 2283465). Summed up: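 Differentiated HepaRG cells in serum-free induction medium were exposed for 48 h, in duplicate, to eight half-log concentrations up to 100 uM in 0.5% DMSO. ABCG2 mRNA was measured by TaqMan qRT-PCR, normalized to ACTB, GAPDH and POLR2A, and fitted bidirectionally versus DMSO.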

Read-out in assay [11]: ATP-citrate lyase (ACLY), ACLY (gene 47)
The experiment in a line: LTEA_HepaRG_ACLY: Life Technologies and Expression Analysis (LTEA) Assay for ATP-citrate lyase (ACLY) using HepaRG (AID 2283466). The method in brief: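 Differentiated human HepaRG cells in serum-free induction medium exposed 48 h, in duplicate, to eight half-log concentrations from 100 uM top in 0.5% DMSO; ACLY mRNA measured by qRT-PCR, normalized to ACTB, GAPDH, POLR2A, fitted bidirectionally versus DMSO.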

Read-out in assay [12]: Peroxisomal acyl-coenzyme A oxidase 1 (ACOX1) gene, ACOX1 (gene 51)
In words: LTEA_HepaRG_ACOX1: Life Technologies and Expression Analysis (LTEA) Assay for Peroxisomal acyl-coenzyme A oxidase 1 (ACOX1) gene using HepaRG (AID 2283467). The method in brief: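 Differentiated human HepaRG cells were exposed in duplicate for 48 h in serum-free induction medium to eight half-log concentrations up to 100 uM in 0.5% DMSO. ACOX1 mRNA was then quantified by TaqMan qRT-PCR, normalized to ACTB, GAPDH and POLR2A.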

Read-out in assay [13]: Alkaline Phosphatase, Placental (ALPP) gene, ALPP (gene 250)
In words: LTEA_HepaRG_ALPP: Life Technologies and Expression Analysis (LTEA) Assay for Alkaline Phosphatase, Placental (ALPP) gene using HepaRG (AID 2283468). The method in brief: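 Using human liver HepaRG cells, chemicals are tested in duplicate over 48 h at half-log concentrations topping at 100 uM; phenobarbital 1 mM serves as induction control. ALPP mRNA change by qRT-PCR, bidirectional fit against vehicle.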

Read-out in assay [14]: Bcl-2 (BAD) gene, BAD (gene 572)
In words: LTEA_HepaRG_BAD: Life Technologies and Expression Analysis (LTEA) Assay for Bcl-2 (BAD) gene using HepaRG (AID 2283469). Summed up:
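Differentiated human HepaRG cells in serum-free induction medium were exposed in duplicate for 48 h to eight concentrations (top 100 uM, half-log steps, 0.5% DMSO). BAD mRNA was quantified by qRT-PCR normalised to ACTB, GAPDH and POLR2A, with bidirectional fitting versus DMSO.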

Read-out in assay [15]: Bcl-2 (BAX) gene, BAX (gene 581)
In words: LTEA_HepaRG_BAX: Life Technologies and Expression Analysis (LTEA) Assay for Bcl-2 (BAX) gene using HepaRG (AID 2283470). Summed up: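 Differentiated HepaRG cells exposed 48 h in serum-free induction medium, eight half-log concentrations from 100 uM, in duplicate, 0.5% DMSO vehicle. BAX mRNA by TaqMan qRT-PCR, normalised to ACTB, GAPDH and POLR2A.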

Read-out in assay [16]: BCL2L11 (gene 10018)
In words: LTEA_HepaRG_BCL2L11: Life Technologies and Expression Analysis (LTEA) Assay for Bcl-2 (BCL2L11) gene using HepaRG (AID 2283473). Summed up:
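Human hepatic HepaRG cultures are treated 48 h with test chemicals (maximum 100 uM, 0.5% DMSO vehicle). Expression of BCL2L11 is measured by qRT-PCR against ACTB, GAPDH and POLR2A, with activity in either direction scored relative to vehicle.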

Read-out in assay [17]: Apolipoprotein A-V (APOA5) gene, APOA5 (gene 116519)
In words: LTEA_HepaRG_APOA5: Life Technologies and Expression Analysis (LTEA) Assay for Apolipoprotein A-V (APOA5) gene using HepaRG (AID 2283474). The method in brief: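 Concentration-response of APOA5 expression in HepaRG: eight half-log doses to 100 uM, 48 h, qRT-PCR normalized to ACTB/GAPDH/POLR2A, bidirectional fitting with 0.5% DMSO as baseline.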

Read-out in assay [18]: Alpha-fetoprotein (AFP) gene, AFP (gene 174)
The experiment in a line: LTEA_HepaRG_AFP: Life Technologies and Expression Analysis (LTEA) Assay for Alpha-fetoprotein (AFP) gene using HepaRG (AID 2283472). The method in brief: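 Differentiated human HepaRG cells exposed 48 h in serum-free induction medium, 8-point half-log series from 100 uM in 0.5% DMSO, duplicate. AFP mRNA by qRT-PCR, normalized to ACTB, GAPDH, POLR2A; bidirectional fit vs DMSO.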

Broad substrate specificity ATP-binding cassette transporter ABCG2 (Homo sapiens), sequence (Q9UNQ0 whole entry, looked up): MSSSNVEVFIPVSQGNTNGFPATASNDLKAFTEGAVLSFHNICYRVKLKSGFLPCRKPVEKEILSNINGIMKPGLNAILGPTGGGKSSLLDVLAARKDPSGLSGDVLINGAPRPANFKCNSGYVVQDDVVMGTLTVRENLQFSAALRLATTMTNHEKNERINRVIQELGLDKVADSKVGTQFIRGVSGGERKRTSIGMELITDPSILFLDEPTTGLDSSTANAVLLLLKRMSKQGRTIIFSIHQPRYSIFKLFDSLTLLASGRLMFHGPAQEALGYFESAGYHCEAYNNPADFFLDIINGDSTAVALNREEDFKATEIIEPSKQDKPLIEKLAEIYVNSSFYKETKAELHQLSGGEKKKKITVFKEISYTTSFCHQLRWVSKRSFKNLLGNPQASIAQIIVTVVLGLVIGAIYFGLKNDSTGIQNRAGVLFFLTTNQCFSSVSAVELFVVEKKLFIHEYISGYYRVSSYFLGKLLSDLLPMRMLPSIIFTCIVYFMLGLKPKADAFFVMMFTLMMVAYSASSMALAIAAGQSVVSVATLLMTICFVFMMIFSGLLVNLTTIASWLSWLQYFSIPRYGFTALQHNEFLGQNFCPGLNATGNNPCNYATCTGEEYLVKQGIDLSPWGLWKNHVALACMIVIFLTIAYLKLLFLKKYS

`C[C@]12CCC(=O)C=C1CC[C@@H]1[C@@H]2CC[C@]2(C)C(=O)CC[C@@H]12`: the compound was classed as inactive in [1], in assay [2], in [4], in assay [6], in [7] and in assay [12]. Moreover, the call in assay [14], in assay [15] and in assay [16] was inactive. For the same compound, the concentration at half-maximal activity (AC50) in [3] was 50 µM (active); in [5], 17.1 µM (active); in assay [8], 2.67 µM (active); in [9], 50 µM (active); in [10], 19.7 µM (active); in assay [11], 88.9 µM (active). Also, the concentration at half-maximal activity (AC50) in assay [13] is 29.8 µM (active); in assay [17] it was 50 µM (active).

`ClC1=C(Cl)[C@]2(Cl)[C@@H]3[C@H]4C[C@H]([C@@H]5O[C@H]45)[C@@H]3[C@@]1(Cl)C2(Cl)Cl`: the call in [1], in assay [2], in assay [3], in assay [4], in assay [5] and in assay [6] was inactive. In addition, the result in assay [7], in assay [11], in assay [12], in assay [13], in assay [14] and in assay [15] was inactive. Further, in assay [16], the call was inactive. In addition, the AC50 in assay [8] is 5.27 µM (active); in [9], 2.13 µM (active); in [10], 6.76 µM (active); in [18] it was 31.1 µM (active); in [17], 50 µM (active).

Take `COS(=O)(=O)OC`: the compound was called inactive in assay [1], in assay [2], in assay [3], in [4], in [5] and in assay [6]. Further, the outcome in [7], in assay [8], in [9], in assay [10], in [11] and in assay [12] was inactive. Moreover, the call in [13], in assay [14], in assay [15], in assay [16] and in assay [17] was inactive.

In the case of `CCOP(=S)(OCC)SCSC(C)(C)C`, the outcome in [1], in [2], in assay [3], in assay [4], in [5] and in [6] was inactive. Further, the result in [7], in [9], in assay [10], in assay [11], in assay [12] and in assay [13] was inactive. The outcome in [14], in [15], in assay [16] and in assay [17] was inactive. Further, the half-maximal activity concentration (AC50) in assay [8] was 18.6 µM (active).
